Cycloheximide cs: Cycloheximide Counterscreen for Small Molecule Inhibitors of Shiga Toxin | max response, % | 12% of 300,000 active | cell reporter, cycloheximide protein synthesis inhibition counterscreen; in the data active means max response mostly above about 13%, no sharp cut-off; inactive means mostly below about 14%; further: read at 38.3 µM for the half of the compounds with a filed dose
Lassa entry inh: qHTS for Inhibitors of binding or entry into cells for Lassa Virus; Lassa virus pseudotype entry inhibition, cell reporter; Potency, µM (doses to about 37.9 µM), hits mostly inhibitors; 1.2% of 300,000 active; AID 540256, 2011; calls by dose curve; tested in HEK293 cells; further: nearly all actives have a fitted effect of over 50% in size
MARV entry inh: qHTS for inhibitors of binding or entry into cells for Marburg Virus; Marburg virus pseudotyped entry inhibition, cell reporter; 1.8% of 300,000 active; Potency, µM (top dose mostly 37.8 µM), most hits filed as inhibitors; calls by dose curve; tested in HEK293 cells
AMA1-RON2 inh: qHTS for Inhibitors of AMA1-RON; Towards Development of Antimalarial Drug Lead: Primary Screen. Plasmodium falciparum AMA1 (3D7) - RON2 peptide interaction. AlphaScreen AMA1-biotinylated RON2 peptide binding. Potency, µM (titrated, usually from 58.2 µM), actives largely listed as inhibitors. 0.2% of 360,000 active. AID 720542, 2013; active means well fitted inhibition curve with a large enough effect; inconclusive means small, poorly fitted or top-dose-only effect; inactive means no such curve, though single readings can be large or run the other way; further: nearly all actives have a fitted effect of over 45% in size
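AMA1 (3D7) with his tag at 25 nM final met compounds first, then biotinylated RON2 peptide at 25 nM; detection used donor plus acceptor beads, 10 µg/mL apiece, read by AlphaScreen after 30 min at room temperature.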
Shiga toxin inh: A qHTS for Small Molecule Inhibitors of Shiga Toxin; inhibition, % at 38.7 µM; Vero cells, Shiga toxin protein synthesis inhibition reporter; 9.2% of 290,000 active; in the data active means inhibition mostly above about 28%, no sharp cut-off; inactive means mostly below about 43%
Numbers stand for hits; i = inactive; ? = inconclusive; nt = no result shown; [ ] = another dose, or the depositor's remark. This excerpt belongs to a sample that is enriched for hits.

SMILES | Cycloheximide cs | Lassa entry inh | MARV entry inh | AMA1-RON2 inh | Shiga toxin inh
Cc1ccc(CSc2ncn(-c3ccccc3)n2)cc1 | 36 | ? | i | i | 86
O=S(=O)(NCCc1cn(S(=O)(=O)c2ccccc2)c2ccccc12)c1ccccc1 | i | nt | nt | nt | i
O=C(Nn1c(Cc2ccccc2)nc2ccccc2c1=O)c1c(O)c2cccc3c2n(c1=O)CCC3 | i | nt | nt | i | i
Cc1ccc2c(c1)[nH]c1c(=O)n(Cc3ccccn3)cnc12 | i | i | ? | i | i
CCc1ccccc1N(CC(=O)NCc1ccco1)C(=O)CCC(=O)Nc1nccs1 | i | i | i | i | i
CCN(C(=O)Cn1c(Cl)nc2c1c(=O)n(C)c(=O)n2C)C1CCCCC1 | nt | nt | nt | i | nt
C/C(=N/NS(=O)(=O)c1ccc(Br)cc1)c1ccc(NC(=O)c2ccc(C)o2)cc1 | 48 | i | ? | i | 78
CC1Cc2ccccc2N1C(=O)CSc1nncs1 (stereo not given) | nt | i | ? | i[11.6 µM] | nt
O=c1[nH]c2c(=O)[nH]cnc2nc1-c1ccccc1 | nt | ? | i | i | nt
C=CCOc1c(Br)cc(CNc2ccc(NC(=O)C(C)C)c(OC)c2)cc1OCC | 34 | i | i | i[11.6 µM] | i
CCOC(=O)c1[nH]c2ccccc2c1NC(C)=O | i | nt | nt | i | i
O=C(CSc1nc2ccccc2n1S(=O)(=O)c1ccccc1)N1CCCC1 | 13 | i | i | i | 48
Cc1ccc(-c2nc(NCC3CCCO3)sc2C)cc1 (stereo not given) | 32 | nt | nt | i | 69
O=C(COC(=O)/C=C/c1ccc(OC(F)F)cc1)Nc1cccc(S(=O)(=O)N2CCOCC2)c1 | nt | i | i | i | nt
COC(=O)C(C)n1nnc2sc(-c3ccccc3)cc2c1=O (stereo not given) | 40.0 | ? | ? | i | 113.4
CC1CCN(C(=S)NC(=O)c2ccco2)CC1 | 33 | ? | i | i | i
CCN(CC(=O)Nc1ccc(OC)c(OC)c1)CC(=O)Nc1ccccc1C(F)(F)F | i | i | i | i | i
O=C(NCc1ccccc1)c1cccc(NC(=O)C2CC2)c1 | nt | nt | ? | i | nt
C=CCOc1ccc(/C=N/N2C(=O)C(CC(=O)Nc3ccc(F)cc3F)SC2=NC)cc1 (stereo not given) | 21.3 | ? | ? | i | 29.7
Nc1ccccc1NC1CCCCC1 | i | i | i | ? | i
CC(=O)N(C)Cc1ccc(C(=O)CCl)cc1 | 26 | i | i | i | i
Cc1occc1C(=O)Nc1sccc1C(N)=O | 38 | i | i | i | i
CCN1CCc2c(sc(NC(=O)c3ccc(S(=O)(=O)N4CCOCC4)cc3)c2C(=O)OC)C1 | i | ? | 10µM | i | i
O=C(N/N=C/c1ccc2nccnc2c1)c1ccncc1 | i | nt | nt | i | i
CN=c1scc(C)n1/N=C/c1cc(Br)c(O)c(OC)c1 | 21 | ? | ? | i | 56
SMILES | Cycloheximide cs | Lassa entry inh | MARV entry inh | AMA1-RON2 inh | Shiga toxin inh
O=C(NC1CC1)c1cc2ccccc2o1 | 15 | nt | nt | i | 43
CN1C(=O)C(=Cc2ccccc2OCc2ccccc2Cl)C(=O)N(C)C1=O | i | i | i | i | i
Cc1ccc(NC2=CC(=O)CC(C)(C)C2)cc1F | i | nt | i | i | i
COC1=C(Nc2ccc(O)cc2)C(=O)c2ccccc2C1=O | 28 | ? | ? | ? | 77
O=C(c1ccc(F)cc1)C(Cc1ccccc1)N1CCCCC1 (stereo not given) | 35 | i | i | i | 69
CCOc1cccc2cc(-c3csc(NC(=O)CCC(=O)NCCCN4CCC(C)CC4)n3)c(=O)oc12 | 40.7 | nt | nt | nt | 83.4
CCc1ccc(N(C(C)=O)c2nc(CCl)cs2)cc1 | 29 | i | i | i | i
CC(=O)N1c2ccc(S(=O)(=O)NCC3CCC(C(=O)Nc4cccc(C)n4)CC3)cc2CC1C (stereo not given) | i | ? | ? | i | i
Cc1cc(C)c2cccc(N)c2n1 | i | i | i | ? | i
CN1CCN(C(=S)Nc2ccc(Cl)cc2)CC1 | i | i | i | i | i
O=C(/C=C/c1ccc(O)c(O)c1)c1ccc(O)cc1O | 10 | nt | nt | nt | 35
c1ccc(Oc2cccc(CN3CCOCC3)c2)cc1 | 28 | i | i | i | i
O=C(CNC(=O)c1ccc([N+](=O)[O-])cc1)N/N=C/c1c[nH]c2ccccc12 | i | i | i | i | i
CCOc1ccc(C(=O)CCCC(=O)c2ccc(OCC)cc2)cc1 | 47 | nt | nt | i | nt
